Here are results for 40 molecules from PubChem BioAssay (NCATS).

Structures are written as SMILES. Inconclusive results are not listed. Unmarked numbers belong to inactive results. Active and inactive are the calls of the source. Calls come from the whole dose curve; as a rule, active = well fitted cell-killing curve with a large enough effect; inconclusive = small, poorly fitted or top-dose-only effect; inactive = no such curve, though single readings can be large or run the other way.
Potency is the fitted concentration of half-maximal effect.

A short description of the assay: qHTS of pediatric cancer cell lines to identify multiple opportunities for drug repurposing: Primary screen for SK-N-MC cells (AID 1347093). Particulars: SK-N-MC viability, CellTiter-Glo luminescence, 48 h; series mostly up to 46 µM; activity change, negative = cytotoxic: at the top concentration. The text has this: Drug repurposing or repositioning has been offered as a strategy for drug development in oncology programs. This approach has special potential for childhood cancers and other rare or orphan diseases, where the expected return on new drug development has been a disincentive to pharmaceuticals.
In this project we exploit the poly-pharmacology of drugs to discover new indications via phenotypic screening of a panel of 19 well-characterized cell lines derived from solid tumors seen in children and adolescents. The goal is to identify approved drugs with previously unrecognized anticancer properties that has the potential to reveal new mechanisms and biological processes involved in carcinogenesis or drug resistance. We employed a titration-based paradigm (quantitative high-throughput screening or qHTS), where all compounds were tested at multiple concentrations for their effect on cell viability. Concentration-response curves (CRCs) were derived directly from the primary screen, and both potency and efficacy values were used to identify compounds with robust bioactivity profiles. We screened the NIH Chemical Genomics Center (NCGC) Pharmaceutical Collection (NPC) and Mechanism Interrogation Plate (MIPE) small molecule collections of approved and investigational compounds against these cell lines; and measured metabolically active cells after 48 hours of compound treatment as a proxy for cell viability.
Assay Submitter: Nathalia J. Martinez, National Center for Advancing Translational Sciences, National Institutes of Health, Rockville, MD, USA; email: natalia.martinez@nih.gov
[1] Shen, M et al. Quantitative high-throughput phenotypic screening of pediatric cancer cell lines identifies multiple opportunities for drug repurposing. Oncotarget 2017 Dec 19;9(4):4758-4772. PMID 29435139.
The cells were obtained from University of North Carolina (UNC), Pediatric Preclinical Testing Program (PPT), and Coriell Institute (CI).
qHTS cell viability assay:
Cells were assayed in growth media at a density of 500-1,000 cells/well. Five microliters of cells were dispensed into 1,536-well, white, solid-bottom, TC-treated plates (Greiner Bio One) using a multidrop dispenser and incubated at 37 degrees C, 5% CO2, under a humidified atmosphere for 5 hours. Twenty-three nanoliters of compounds and controls (neutral control DMSO or positive control bortezomib at final concentration of 2.3 µM) were subsequently transferred by Kalypsys pintool. For primary screens, the MIPE collection was tested at 11-point dilutions (final concentrations range from 0.78 nM to 46 µM) and the NPC collection at 8-point dilutions (final concentrations range from 0.59nM to 46 µM). Compounds tested in follow-up screens were assayed at 11-point dilutions. Cells were incubated for 48 hours, followed by addition of 3 uL of CellTiter-Glo (Promega). After a 15 min incubation at room temperature, samples were analyzed for luminescence intensity using a ViewLux High-throughput CCD imager equipped with clear filters.
`CCN(CC)CCCC(C)Nc1ccnc2cc(Cl)ccc12` (stereo not given): the Potency is 0.0372 µM (active). The same measure, in the same setting: the value for `CCCS(=O)(=O)Nc1ccc(F)c(C(=O)c2c[nH]c3ncc(Cl)cc23)c1F` was 4.18 µM (active); that for `Cc1cc(Nc2nc(N[C@@H](C)c3ncc(F)cn3)ncc2Cl)n[nH]1` was 3.72 µM (active). For the molecule `CC(C)(C)NCC(O)c1ccc(O)c(CO)c1` (stereo not given), the “activity change, negative = cytotoxic” value is -7.49%. As for `Nc1cccc(S(=O)(=O)N2CCCN(S(=O)(=O)c3ccc4c(c3)OCCO4)CC2)c1`, the “activity change, negative = cytotoxic” value is -17%.

On to `Cc1ccc(-n2nc(C(C)(C)C)cc2NC(=O)Nc2ccc(OCCN3CCOCC3)c3ccccc23)cc1`, for which the Potency was 0.662 µM (active). The same measure, in the same setting: the value for `NC(=O)C1CCCc2c1[nH]c1ccc(Cl)cc21` (stereo not given) was 26.4 µM (active). Consider `Cn1cnc([N+](=O)[O-])c1Sc1ncnc2nc[nH]c12`, for which the “activity change, negative = cytotoxic” value is -44%.

`CC(=O)NC(C)c1ccc(Oc2ccc(OC(C)C)cc2)cc1` (stereo not given): the Potency is 13.2 µM (active). Consider `CCC(=O)N[C@H]1CC[C@H](C(=O)N(C)c2ccc(-c3nc4ccccc4o3)cc2)C1`, for which the Potency is 0.833 µM (active).

As for `OC[C@H](Cc1ccccc1)Nc1nc(Oc2ccc3c(c2)CCC3)nc2c1ncn2Cc1ccc(-c2ccccc2)cc1`, the Potency is 1.87 µM (active). Take `Cc1cc2c(F)c(Oc3ncnn4cc(OC[C@@H](C)O)c(C)c34)ccc2[nH]1`: the Potency was 0.264 µM (active). Consider `CCCc1nc2c(C)cc(-c3nc4ccccc4n3C)cc2n1Cc1ccc(-c2ccccc2C(=O)O)cc1`, for which the Potency is 16.6 µM (active). Same read-out and setting: then `CO[C@@H]1[C@H](N(C)C(=O)c2ccccc2)C[C@H]2O[C@]1(C)n1c3ccccc3c3c4c(c5c6ccccc6n2c5c31)C(=O)NC4`, with 0.662 µM (active). Turning to `Cn1cnc2c(F)c(Nc3ccc(Br)cc3Cl)c(C(=O)NOCCO)cc21`, the Potency is 2.64 µM (active).

For `C[C@@H]1CN(Cc2ccc(F)cc2)[C@@H](C)CN1C(=O)c1cc2c(C(=O)C(=O)N(C)C)cn(C)c2cc1Cl`, the Potency is 0.0372 µM (active). For `OCCn1cc(-c2cnc3nnn(Cc4ccc5ncccc5c4)c3n2)cn1`, the “activity change, negative = cytotoxic” value was -7.72%. `Oc1ccc(C2CNCCc3c2cc(O)c(O)c3Cl)cc1` (stereo not given): the Potency result is “inactive”. Still for that read-out and setting: the value for `S=C(NCc1ccc2c(c1)OCO2)N1CCN(c2ncnc3c2oc2ccccc23)CC1` was 4.29 µM (active); that for `CC(C)(N)C(=O)N[C@H](COCc1ccccc1)C(=O)N1CCC2(CC1)CN(S(C)(=O)=O)c1ccccc12` was 23.5 µM (active). On the same count and under the same terms, then `CC(C)C[C@H](NC(=O)[C@@H](O)[C@H](N)Cc1ccccc1)C(=O)O`, with 29.6 µM (active). For `CN(C)C(=O)c1ccc(S(=O)(=O)c2ccc(NC(=O)[C@@](C)(O)C(F)(F)F)c(Cl)c2)cc1`, the Potency is 16.6 µM (active). On to `COc1ccc2c3n(c(=NC(=O)c4cccnc4)nc2c1OC)CCN3`, for which the Potency is 0.372 µM (active).

On to `Clc1cccc(Cl)c1NC1=NCCN1`, for which the Potency result is “inactive”. On to `COc1cccc2cc(-c3nc(C4CCC(C(=O)O)CC4)n4ncnc(N)c34)[nH]c12` (stereo not given), for which the Potency was 0.0235 µM (active). Turning to `Cn1cc(-c2ccc3nnc(C(F)(F)c4ccc5ncccc5c4)n3n2)cn1`, the “activity change, negative = cytotoxic” value was -9.71%.

In the case of `CS(=O)(=O)Oc1ccc2c(NC(N)=O)c(C(=O)c3ccc(Cl)cc3Cl)oc2c1`, the Potency is 1.48 µM (active). Consider `NC(=O)c1cnccn1`, for which the “activity change, negative = cytotoxic” value was -6.45%. On the same count and under the same terms, then `Cc1[nH]c(=O)c(C#N)cc1-c1ccc2nccn2c1`, with -5.66%.

In the case of `NC(=O)c1ccc(-c2nc(-c3ccc4c(c3)OCO4)c(-c3ccccn3)[nH]2)cc1`, the “activity change, negative = cytotoxic” value was 22.1%.

Turning to `COc1nc(-c2ccc3c(c2)OCO3)n(-c2ccc(NC(=O)CSc3ccccc3)cc2)n1`, the “activity change, negative = cytotoxic” value was 0.324%.

`CC1(C)Cc2c(-c3ccccc3)c(-c3ccc(Cl)cc3)c(CC(=O)O)n2C1`: the Potency was 26.4 µM (active). The same measure, in the same setting: then `Cc1cc(-c2ccc(CC(=O)Nc3ccc(-c4cccnc4)cc3)cc2)ccn1`, with 9.35 µM (active).

In the case of `NS(=O)(=O)c1cc2c(cc1Cl)NC=NS2(=O)=O`, the Potency result is “inactive”. As to `O=C(O)[C@@H](c1ccc(OCc2ccc3ccccc3n2)cc1)C1CCCC1`, the “activity change, negative = cytotoxic” value is 38%.

In the case of `CC(c1cc2ccccc2s1)N(O)C(N)=O` (stereo not given), the “activity change, negative = cytotoxic” value is -6%. `O=S(=O)(N=Cc1c(O)ccc2ccccc12)c1cccs1`: the Potency is 9.35 µM (active). Same read-out and setting: then `CCCCCCCc1ccc(CCc2cccc(O)c2C(=O)O)cc1`, with 9.35 µM (active).

As to `C[C@]1(c2nc3c(C(N)=O)cccc3[nH]2)CCCN1`, the Potency is 1.18 µM (active). On to `Cc1cc([C@@H](C)Nc2ccccc2C(=O)O)c2nc(N3CCOCC3)cc(=O)n2c1`, for which the Potency is 0.191 µM (active).
